Out of some 310,000 compounds screened, about 2,200 (0.71%) showed an effect of 50% or more. The effect is printed as a negative number. Only a selection was taken, and strong results are over-represented in it overall.

This note sets out measurements from PMC4336329 (PLoS ONE, 2015).

For this assay, the target named is human ether-à-go-go-related gene (hERG) potassium channel (human, UniProt Q12809). The assay is described as follows: primary screen, population patch clamp on CHO cells stably expressing hERG; higher = less effect of the substance.
Sequence of human ether-à-go-go-related gene (hERG) potassium channel (Q12809 whole entry, looked up): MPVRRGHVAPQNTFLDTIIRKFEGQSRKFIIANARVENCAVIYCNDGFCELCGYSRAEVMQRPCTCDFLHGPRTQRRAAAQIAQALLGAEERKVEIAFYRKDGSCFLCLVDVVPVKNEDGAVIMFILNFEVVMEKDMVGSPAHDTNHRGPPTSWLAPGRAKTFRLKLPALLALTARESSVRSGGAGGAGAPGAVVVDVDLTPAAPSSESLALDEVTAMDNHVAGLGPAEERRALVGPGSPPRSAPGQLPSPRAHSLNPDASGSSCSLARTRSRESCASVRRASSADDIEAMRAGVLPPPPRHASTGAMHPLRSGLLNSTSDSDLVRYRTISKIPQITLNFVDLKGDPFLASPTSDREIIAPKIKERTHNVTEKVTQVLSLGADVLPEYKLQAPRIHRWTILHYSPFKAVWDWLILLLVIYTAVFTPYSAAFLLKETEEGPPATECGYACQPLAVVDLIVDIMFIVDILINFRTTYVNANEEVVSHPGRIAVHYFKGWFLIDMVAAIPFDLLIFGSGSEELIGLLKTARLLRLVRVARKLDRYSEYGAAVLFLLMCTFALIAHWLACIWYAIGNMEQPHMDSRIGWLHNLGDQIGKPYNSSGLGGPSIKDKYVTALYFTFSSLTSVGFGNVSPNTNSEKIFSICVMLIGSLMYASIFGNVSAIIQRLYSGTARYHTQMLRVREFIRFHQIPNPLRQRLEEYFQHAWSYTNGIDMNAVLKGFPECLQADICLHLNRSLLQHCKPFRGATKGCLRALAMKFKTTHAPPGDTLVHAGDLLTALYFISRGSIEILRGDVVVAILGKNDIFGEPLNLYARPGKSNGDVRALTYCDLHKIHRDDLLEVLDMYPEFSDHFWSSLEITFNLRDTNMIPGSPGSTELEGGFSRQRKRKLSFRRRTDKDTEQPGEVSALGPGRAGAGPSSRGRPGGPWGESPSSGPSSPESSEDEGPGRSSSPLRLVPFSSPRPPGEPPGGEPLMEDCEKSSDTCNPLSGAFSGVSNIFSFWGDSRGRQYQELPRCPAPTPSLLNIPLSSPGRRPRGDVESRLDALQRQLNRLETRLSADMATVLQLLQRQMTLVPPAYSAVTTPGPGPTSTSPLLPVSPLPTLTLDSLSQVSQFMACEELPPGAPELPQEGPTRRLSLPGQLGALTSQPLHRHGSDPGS
As for `COc1ccc(NC(=O)COc2ccc(C)cc2)c([N+](=O)[O-])c1`, the “hERG current change (%, negative = inhibition) at 1uM” value is listed as 8.91%. `COc1ccnc2c1c(=O)n(Cc1cccc(F)c1)c(=O)n2C`: the “hERG current change (%, negative = inhibition) at 1uM” value amounted to 8.91%. With `COc1ccccc1-n1c(O)c(/C=C2\C=Nc3ccccc32)c(=O)[nH]c1=O`, the “hERG current change (%, negative = inhibition) at 1uM” value is recorded as 11.9%. For the compound `CC(C)(C)NCc1cc2ccccc2[nH]c1=O`, the “hERG current change (%, negative = inhibition) at 1uM” value came to 8.1%. `Cc1ccc(N2CCN(CCCCN3C(=O)C4CCCN4C3=O)CC2)cc1.Cl` (centres unmarked): the “hERG current change (%, negative = inhibition) at 1uM” value is listed as -3.91%. The value for `COc1ccc(-n2c(SCC(=O)NCC3CCCO3)nc3n[nH]c(C)c3c2=N)cc1` (centres unmarked) was 7.29%; that for `COc1ccc(C(=O)C2CCCN(Cc3cccn3-c3cccnc3)C2)cc1OC` (centres unmarked) was -34.9%. Take `Cc1ccc(OCC(=O)Nc2ccc3c(c2)nc(CCN2CCN(C)CC2)n3C)cc1`: the “hERG current change (%, negative = inhibition) at 1uM” value worked out at -5.14%. The value for `Cl.OC(CN1C2=NCCCN2c2ccccc21)c1ccc(Br)cc1` (centres unmarked) was -86.2%; that for `COc1cccc(N2CCN(C(=O)c3nc4nc(C)cc(C)n4n3)CC2)c1` was 8.37%; that for `Cc1ccsc1/C=N/n1c(-c2ccncc2)n[nH]c1=S` was 19.8%.

Turning to `Cc1ccc(S(=O)(=O)N2CCN(C(=O)CSc3ncc(C(F)(F)F)cc3Cl)CC2)cc1`, the “hERG current change (%, negative = inhibition) at 1uM” value is recorded as 11.1%. The value for `COc1cccc(-c2ocnc2C(=O)Nc2ccc(N3CCOCC3)cc2N2CCOCC2)c1` was 15.6%. In the case of `COc1nccc(-c2ccc(F)cc2)c1C#N`, the “hERG current change (%, negative = inhibition) at 1uM” value is listed as 16.9%. Consider `O=C(CN1CCc2ccccc2C1)Nc1ccccc1C(=O)NC1CC1`, for which the “hERG current change (%, negative = inhibition) at 1uM” value was 3.95%. Regarding `CCN(CC)CCN(C(=O)C1=COCCO1)c1nc2ccc(C)cc2s1.Cl`, the “hERG current change (%, negative = inhibition) at 1uM” value is on record as -34%. As to `CCC1CCCCN1C(=O)Nc1cc(Cl)ccc1OC` (centres unmarked), the “hERG current change (%, negative = inhibition) at 1uM” value is 15.2%. The value for `O=C(Cc1ccccc1)N1CCN(C/C=C/c2ccccc2)CC1` was -6.02%.

For `CSc1cccc(CN2CCCC(CNC(=O)c3ccc(F)cc3)C2)c1` (centres unmarked), the “hERG current change (%, negative = inhibition) at 1uM” value is on record as -19.1%. As for `Br.CCCCCCCCCn1c2c(c(=N)c3c1CCC3)CCC2`, the “hERG current change (%, negative = inhibition) at 1uM” value is reported as -65.5%. The value for `COc1ccc(Cl)c(N2CCN(CCCNC(=O)Nc3ccc(C)cc3)CC2)c1` was -24.5%.

In the case of `CCCCCc1nc2c(c3c1CCCC3)CCCC2`, the “hERG current change (%, negative = inhibition) at 1uM” value is reported as -51.7%. The value for `N=c1c(C(=O)NC2CCCCC2)cc2c(=O)n3ccccc3nc2n1CCc1ccccc1` was -88.1%; that for `Cc1cccc(CN2CCN(Cc3cccc(-n4cccn4)c3)CC2CCO)n1` (centres unmarked) was -13.6%. In the case of `CCn1cc(Br)c(C(=O)N(C)Cc2ccccc2)n1`, the “hERG current change (%, negative = inhibition) at 1uM” value is 11.4%. The same measure for `CCOc1cc(CN2CCCC(CNC(=O)c3ccc(F)cc3)C2)ccc1OC` (centres unmarked): -17%; for `C=CCn1c(SCC(=O)Nc2ccc(N3CCOCC3)cc2)nnc1-c1ccco1`: 8.51%; for `COc1ccc(CCC(=O)N2CCN(C3CCCCC3)CC2)cc1`: -56.7%. For `O=C(Nc1ccccc1)OCCOc1ccc(Br)cc1`, the “hERG current change (%, negative = inhibition) at 1uM” value worked out at 11.2%.

`FC(F)(F)c1ccncc1-c1nnc(C2CCCCC2)o1`: the “hERG current change (%, negative = inhibition) at 1uM” value was 15.5%. The same measure for `Cc1ccc(OCC(O)CN2CCC(Cc3ccccc3)CC2)c(C)c1.Cl` (centres unmarked): -49.9%. The value for `O=C(CN1C(=O)NC2(CCCC2)C1=O)Nc1ccc(Cl)c(C(F)(F)F)c1` was 9.87%; that for `CCOc1ccc(CN2CCN(Cc3[nH]c4ccc(OC)cc4c3C)CC2CCO)cc1` (centres unmarked) was -76.9%; that for `O=C(CSc1nnc(-c2cccnc2)n1Cc1ccco1)NCc1ccc2c(c1)OCO2` was -20.4%.

Consider `COc1cc(Br)c(C(=O)c2nccc3cc(OC)c(OC)cc23)cc1OC`, for which the “hERG current change (%, negative = inhibition) at 1uM” value was found to be 10.6%.

Regarding `O=C(CN=C1NS(=O)(=O)c2ccccc21)OCC(=O)c1ccccc1`, the “hERG current change (%, negative = inhibition) at 1uM” value is recorded as 10.8%. In the case of `CC(C)(C)c1ccc(C(=O)NN2C(=O)CSC2=S)cc1`, the “hERG current change (%, negative = inhibition) at 1uM” value is 12.1%. As to `Cc1ccc(Oc2cc(C#N)c(C#N)cc2-n2nnc3ccccc32)cc1C`, the “hERG current change (%, negative = inhibition) at 1uM” value came to 7.63%. The value for `Brc1ccc(CSc2ccc3nnc(-c4ccccn4)n3n2)cc1` was -12.7%. In the case of `CCCCN(C)C(=O)c1nc2ccccn2c1CN1CCN(c2ncccn2)CC1`, the “hERG current change (%, negative = inhibition) at 1uM” value is on record as 6.17%. As to `COc1ccc(/C=N/Nc2ccc(C(F)(F)F)cc2[N+](=O)[O-])cc1O`, the “hERG current change (%, negative = inhibition) at 1uM” value stood at 3.36%. As to `Cc1occc1-c1nnc(SCC(=O)NC2CCCC2)n1-c1ccccc1`, the “hERG current change (%, negative = inhibition) at 1uM” value is 0.492%. `COC(=O)/C=c1/s/c(=C(\C#N)C(=O)NCc2ccco2)n(-c2ccccc2)c1=O`: the “hERG current change (%, negative = inhibition) at 1uM” value was 14.8%. The value for `O=c1ccc(-c2n[nH]c(=S)n2-c2ccc(F)c(Cl)c2)n[nH]1` was 14.8%; that for `OCCC1CN(CCCc2ccccc2)CCN1Cc1ccc(F)cc1` (centres unmarked) was -12.1%; that for `CN1CCN(CC(O)COc2ccc(OCC(O)CN3CCN(C)CC3)cc2)CC1` (centres unmarked) was 10.2%. As for `COCCCNCCCCOc1ccc(Br)cc1C.O=C(O)C(=O)O`, the “hERG current change (%, negative = inhibition) at 1uM” value is reported as -24%. The same measure for `CCN(CC)c1ccc(CN2CCC(C(=O)NCc3ccc(C)cc3)CC2)cc1.O=C(O)C(=O)O`: -13.2%; for `Cl.c1ccc(CN2CCN(c3nc(NCc4ccco4)c4ccccc4n3)CC2)cc1`: -54.5%. The value for `O=C(CN1CCN(C(=O)C2CC2)CC1)Nc1cc(C(F)(F)F)cc(C(F)(F)F)c1` was -5.9%; that for `CCOc1ccc(-n2c(-c3ccc(OC)cc3)c[n+]3c2CCCCC3)cc1.[Br-]` was -39.1%. Regarding `CN1C(=O)[C@@H]2[C@H](C1=O)[C@@H]1C(=O)Nc3ccccc3C(=O)N1[C@@H]2c1ccc(Br)cc1`, the “hERG current change (%, negative = inhibition) at 1uM” value was -16.7%. On to `CCOc1ccc(NC(=O)CN2CCC(n3cnc4cc(F)ccc43)CC2)cc1`, for which the “hERG current change (%, negative = inhibition) at 1uM” value is -71.7%. For `Cc1ccc(S(=O)(=O)N2CCN(C(=O)c3cccs3)CC2)cc1C`, the “hERG current change (%, negative = inhibition) at 1uM” value was 2.03%. The same measure for `COc1ccc(/C=C/c2cc(-c3ccc(C)cc3)o[n+]2C)cc1.F[B-](F)(F)F`: -76.5%; for `CCCN1CCN(C(=S)Nc2ccc([N+](=O)[O-])cc2)CC1`: -11%.
